From PubChem BioAssay
FLuc modulator – counter-screen for miR-21 project: firefly luciferase inhibitors or activators | Potency, µM (highest dose often 57.5 µM), for the others: at the highest dose activity change, negative = inhibition, hits mostly inhibitors | purified FLuc, Km substrates, luminescence inhibition | AID 588342 | 360,000 tested, 6.9% active | P08659;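 also: plate controls were vehicle for no effect and reference inhibitor for full effect; nearly all actives have a fitted effect of over 55% in size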
Target sequence (P08659 whole entry, looked up): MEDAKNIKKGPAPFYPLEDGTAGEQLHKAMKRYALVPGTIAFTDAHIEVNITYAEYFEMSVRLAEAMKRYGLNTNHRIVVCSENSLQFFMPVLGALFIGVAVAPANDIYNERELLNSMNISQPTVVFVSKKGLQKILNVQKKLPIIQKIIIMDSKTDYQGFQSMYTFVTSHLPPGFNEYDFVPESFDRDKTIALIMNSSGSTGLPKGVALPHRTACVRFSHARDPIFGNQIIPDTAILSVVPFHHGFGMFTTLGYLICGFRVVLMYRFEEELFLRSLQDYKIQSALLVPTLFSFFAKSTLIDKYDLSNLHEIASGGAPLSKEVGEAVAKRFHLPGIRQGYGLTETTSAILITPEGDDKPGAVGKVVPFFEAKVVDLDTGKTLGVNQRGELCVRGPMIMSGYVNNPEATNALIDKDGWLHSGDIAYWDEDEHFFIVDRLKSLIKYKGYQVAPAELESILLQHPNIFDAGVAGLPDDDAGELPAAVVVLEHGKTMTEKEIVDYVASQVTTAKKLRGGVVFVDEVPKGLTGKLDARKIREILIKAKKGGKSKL
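Purified P. pyralis luciferase, 10 nM final, with Km-level 10 uM D-luciferin and 10 uM ATP in 50 mM Tris acetate pH 7.5, 10 mM Mg acetate, 0.01% Tween-20, 0.05% BSA; 6-point qHTS titration about 60 µM downward; luminescence read.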
Rab9 promoter act – Rab9 promoter activation | Huh7 Rab9 promoter-luciferase reporter, luminescence, 24 h | Potency, µM (titrated, usually from 9.22 µM), for inactives: top-dose activation, negative = inhibition, usual class: activators | 320,000 tested, 2.8% active; also: % of control where 0% means no effect; nearly all actives have a fitted effect of over 60% in size
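Using Huh7 cells stably transfected with Rab9 promoter–luciferase, compounds were incubated 24 h at 37 °C, 5% CO2; luciferase luminescence was read 10 min after reagent addition.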
ELG1 genotoxic – inducers of genotoxicity in HEK293T ELG1-luciferase cells | Potency, µM (titrated, usually from 46 µM), inactives show at the top dose activity change, positive = activation, most hits filed as activators | HEK293T ELG1-luciferase reporter, luminescence, 16 h | 330,000 tested, 1.3% active; also: % of control where 0% means no effect; nearly all actives have a fitted effect of over 60% in size
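Screening used a luciferase reporter fused to human ELG1 in HEK293T cells. Luminescence was read on a CCD plate imager after 16 hr exposure and 30 min ONE-Glo incubation.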
SMN2 splice enh – increases expression of the SMN2 splice variant; HEK293 SMN2-luciferase splicing reporter, luminescence, 30-36 h; Potency, µM (doses to about 46.1 µM), for inactives: top-dose activity change, positive = activation, most hits filed as activators; 210,000 tested, 2.8% active; AID 1458; also: % of control where 0% means no effect; nearly all actives have a fitted effect of over 55% in size
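qHTS luciferase splicing reporter: luminescence rises when SMN2 exon 7 is included in transfected HEK293 cells. Compound exposure lasted 30-36 h at 37C, with 4.5 mM final sodium butyrate as control, followed by a ONE-Glo read.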
NPC1 prom act – activates the NPC1 promoter; Huh7 NPC1 promoter luciferase reporter, 24 h; Potency, µM (top dose mostly 9.22 µM), for the others: top-dose activation, most hits filed as activators; 320,000 tested, 2.4% active; AID 485313; also: % of control where 0% means no effect; nearly all actives have a fitted effect of over 60% in size
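Huh7 cells stably carrying NPC1 promoter–luciferase, plated in Opti-MEM with 10% FBS for 2 h, were exposed to compound in DMSO for 24 h at 37 °C; luciferase reagent was added for 10 min and luminescence read.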
ELG1 repair inh – inhibitors of ELG1-dependent DNA repair in HEK293T cells; HEK293T ELG1-luciferase reporter, luminescence, 16 h; DNA damage induced by 5-fluorouridine; Potency, µM (top dose mostly 46.1 µM), without a hit: at the highest dose activity change, negative = inhibition, hits mostly inhibitors; 330,000 tested, 2.3% active; also: % is scaled to controls: 0 for no effect and ±100 for the full control effect; nearly all actives have a fitted effect of over 55% in size
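HEK293T cells expressing luciferase-tagged ELG1 (2,000/well) received 5-Fluorouridine plus compound or DMSO for 16 hr at 37 °C. Luciferase was read by ONE-Glo luminescence after 30 min at room temperature.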
An asterisk follows results filed as active; ? = inconclusive; / = no result shown; [ ] = another dose, or the depositor's remark. An excerpt weighted towards active compounds, which were near 9.4% of everything screened. Calls follow the shape of the dose curve; as a rule, active = well fitted curve in the direction sought with a large enough effect; inconclusive = small, poorly fitted or top-dose-only effect, or another doubt; inactive = no such curve, though single readings can be large; an effect the other way counts as inactive or inconclusive. Potency is read from the fitted curve at half-maximal effect.

SMILES	FLuc modulator	Rab9 promoter act	ELG1 genotoxic	SMN2 splice enh	NPC1 prom act	ELG1 repair inh
CCCC(=O)N1CCN(c2ccc(NC(=O)c3ccc4c(c3)OCCO4)cc2)CC1	-7%	-1%	-11%	/	-6%	?
CC(C)(C)c1cc(NC(=O)C2CCCO2)no1 (stereo not drawn)	15µM*	27%	?	?	?	?
CC(C)(C)NC(=O)N1CCN(c2nc(-c3ccccc3)ns2)CC1	-55%	3.5µM*	14%	/	?	?
COc1ccc(NC(=O)CSc2cn(CC(=O)N3CCCCC3)c3ccccc23)c(OC)c1	-12%	/	/	/	/	/
O=C(CNC(=O)c1ccccc1F)N/N=C/c1ccc2c(c1)OCO2	17µM*	?	?	/	?	?
COc1ccc(C(=O)Nc2ccc(Cl)cc2C(=O)NCc2ccco2)cc1OC	-2%	-4%	-9%	-3%	-4%	16µM*
O=C(NNC(=O)c1ccc(Cl)cc1Cl)c1ccncc1	13µM*	0%	7%	?	2%	?
CC(=O)N/C(=C\c1ccccc1)C(=O)OCc1cccc(S(=O)(=O)N(C)C)c1	-2%	0%	2%	/	-10%	7.3µM*
CCOc1ccc(NC(=O)C(C)Sc2nnc3cc(C)c4ccccc4n23)cc1 (stereo not drawn)	2%	/	/	/	/	/
Cc1ccc(C(=O)Nc2ccc(SC(F)F)cc2)s1	6.7µM*	1.3µM*	?	7.1µM*	2.8µM*	?
CC(C)CCn1c(Oc2ccccc2F)nc2c1c(=O)n(C)c(=O)n2C	-8%	/	/	/	/	/
O=C(NC1CCCC1)c1cc(-c2ccc(F)cc2)on1	4.8µM*	1.8µM*	4.6µM*	/	1µM*	?
Cc1ccc(-c2csc(NC(=O)CSC3=NCCS3)n2)cc1	13µM*	18%	?	19%	12%	?
CCCC(=O)N/C(N)=N/c1nc(C)c2cc(C)ccc2n1	17µM*	23%	5%	/	-9%	?
O=C(CSc1ccc(-c2ccccc2)nn1)Nc1ccc2c(c1)OCCO2	11µM*	?	?	16µM*	21%	?
Cc1cc(OC(C)C(=O)N(Cc2ccco2)Cc2ccco2)cc(C)c1Cl (stereo not drawn)	?	/	/	-12%	/	/
O=C(NCc1ccccn1)Nc1cc(Cl)ccc1Cl	1.2µM*	3.2µM*	-7%	/	73%	?
O=C1CCCc2cc3c(cc21)CC1(C3)Cc2cc3c(cc2C1)C(=O)CCC3	-1%	-19%	-6%	/	-24%	13µM*
COc1ccc(C(=O)Oc2ccc3ccc(=O)oc3c2)cc1	2.7µM*	0%	-4%	/	-2%	-1%
CCCN1C(=O)c2cc(C(=O)NC3CCCCCC3)ccc2C1O (stereo not drawn)	13µM*	2.2µM*	9.2µM*	10µM*	2µM*	?
O=C(OCC1CC(c2ccccc2)=NO1)c1ccc(Cl)cc1 (stereo not drawn)	-10%	-6%	-1%	-1%	1%	5%
O=C(CCl)N(c1ccccc1)c1c[nH]c2ccccc12	0%	-54%	7%	/	-36%	21µM*
O=C(/C=C/c1c[nH]c2ccccc12)c1cccc2ccccc12	?	13%	2%	27%	11%	1%
c1ccc(-n2ncc3c2ncn2nc(-c4ccco4)nc32)cc1	0.85µM*	1.1µM*	1.6µM*	11µM*	3.2µM*	?
Cc1cc(N2CCN(C)CC2)nc2ccc(NC(=O)c3ccc(Br)o3)cc12	15µM*	22%	3%	-2%	?	28%
SMILES	FLuc modulator	Rab9 promoter act	ELG1 genotoxic	SMN2 splice enh	NPC1 prom act	ELG1 repair inh
C=C(C(=O)c1ccccc1)C(CC(=O)c1ccccc1)c1ccccc1 (stereo not drawn)	-1%	-21%	-11%	-86%	-13%	13µM*
CC(C)(C)c1ccc(OCC2CO2)cc1 (stereo not drawn)	/	/	/	-1%	/	/
Cc1cnn(C(=S)NCCc2ccccc2)c1	19µM*	?	15µM*	?	?	?
Cc1ccc(Cl)cc1NC(=O)NCc1ccccn1	-2%	3%	4%	/	-2%	0%
O=C(COc1ccc(Cl)cc1)NCC(c1ccco1)S(=O)(=O)c1ccc(Cl)cc1 (stereo not drawn)	-11%	/	/	/	/	/
CC(C)(C)c1ccc(COC(=O)CN2C(=O)NC3(CCCC3)C2=O)cc1	2%	-2%	-3%	/	9%	0%
CCc1cc(C(=O)NC2CCCN(Cc3ccccc3F)C2)n(C)n1 (stereo not drawn)	7%	-28%	-2%	/	-18%	?
O=C(Nc1nc(-c2ccccc2)ns1)c1cccs1	15µM*	?	3%	13µM*	?	?
COc1ccc(OCc2cc(C(=O)O)c(C)o2)cc1	2.1µM*	?	1%	/	?	?
O=C(CN(c1ccc(F)cc1)S(=O)(=O)c1ccc2c(c1)OCCO2)NCc1ccccc1	7%	3%	-1%	-8%	-2%	-10%
O=C(CS(=O)(=O)c1ccccc1)Nc1ccc(Cl)cn1	-9%	15%	12%	/	20%	27%
COC(=O)Cc1ccc2sc(-c3ccccc3)nc2c1	0.67µM*	2.5µM*	2.6µM*	1.6µM*	1.6µM*	?
O=C(CSC1=NCCS1)Nc1nc2ccccc2s1	19µM*	?	9%	10%	29%	?
O=C(CSc1nc2c([nH]c3ccccc32)c(=O)n1-c1ccccc1)N1CCCC1	1%	/	/	/	/	/
CCCCCCCC#Cc1ccccc1/C=N/S(=O)c1ccc(C)cc1 (stereo not drawn)	?	2%	11%	8%	-2%	14%
COc1ccc(N/C=C/C(=O)c2cc(OC)c(OC)c(OC)c2)cc1	6µM*	-8%	?	/	-8%	?
COc1cc(-c2nnc(CSc3nnc(Nc4ccc(Oc5ccccc5)cc4)s3)o2)cc(OC)c1OC	9.5µM*	14%	-2%	13%	15%	7.3µM*
Fc1ccccc1OCCSc1ncnc2nc[nH]c12	?	?	?	?	26%	?
COc1ccc(CCNC(=O)c2csc3c2CCCCC3)c(OC)c1	-6%	/	/	?	/	/
COC(=O)[C@@]1(Cc2ccccc2)[C@H]2c3cc(C(=O)N(C)C)n(Cc4ccc(S(C)(=O)=O)cc4)c3C[C@H]2CN1C(=O)c1ccccc1	/	/	/	-11%	/	/
NC(=S)Nc1nc2ccccc2s1	?	7%	7%	28%	11%	?
COc1ccc(-n2nc([N+](=O)[O-])c(=NCCc3cccc(C)c3)n2O)cc1	-8%	2.2µM*	-3%	/	?	-4%
